Reference: PubChem BioAssay AID720690 (Broad Institute, 2013)
Entries with a potency or affinity are not part of this list. Activity calls are given as the source filed them.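 Rule for the calls: active = every repeat run showing a signal drop whose fitted half-maximal concentration is at most twice the top tested concentration; inconclusive = repeat runs disagree, or flat partial drop, or poor fit; inactive = the rest.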

Test: HEK293T cytotoxicity, dose response, cytotoxicity control for miR-122 modulator project, cell-based, activator set, cherry-pick (AID 720690)
Conditions: HEK293T viability, CellTiter-Glo luminescence, 48 h; series mostly up to 26 µM

| Compound | outcome |
| --- | --- |
| CN1C(=O)c2cc(NC(=O)c3cccc(F)c3)ccc2OC[C@@H]2O[C@@H](CC(=O)NC3CCC3)CC[C@H]21 | inactive |
| COC(=O)C[C@H]1CC[C@H]2[C@H](COc3ccc(NC(=O)c4cccc(F)c4)cc3C(=O)N2C)O1 | inactive |
| COC(=O)C[C@H]1CC[C@H]2[C@H](COc3ccc(NC(=O)NC(C)C)cc3C(=O)N2C)O1 | inactive |
| CCN(C[C@@H]1N[C@@H](CO)[C@@H]1c1ccc(C2=CCCC2)cc1)C(=O)c1cccnc1 | inactive |
| CN1C(=O)c2cc(NC(=O)c3ccccc3F)ccc2OC[C@H]2O[C@@H](CC(=O)NCc3ccc4c(c3)OCO4)CC[C@@H]21 | inactive |
| CCNC(=O)C[C@@H]1CC[C@@H]2[C@@H](COc3ccc(NC(=O)c4ccccc4)cc3C(=O)N2C)O1 | inactive |
| O=C(CNCCC1=CCCCC1)Nc1ccccc1N1CCCCCC1 | inactive |
| CN1C(=O)c2cc(NS(=O)(=O)c3cccc(F)c3)ccc2OC[C@H]2O[C@@H](CC(=O)NCCN3CCCCC3)CC[C@H]21 | inactive |
| C/C=C/c1ccc([C@@H]2[C@H](CO)N(Cc3ccccn3)[C@H]2CNC(=O)CC)cc1 | inactive |
| CC(=O)N1[C@H](CO)[C@H](c2ccccc2)[C@@H]1CN(C(=O)c1ccc(F)cc1)C(C)C | inactive |
| CCNC(=O)C[C@@H]1CC[C@@H]2[C@@H](COc3ccc(NC(=O)C4CCCCC4)cc3C(=O)N2C)O1 | inactive |
| COCC(=O)N(C)C[C@H]1Oc2cc(C#Cc3cccnc3)ccc2S(=O)(=O)N([C@@H](C)CO)C[C@@H]1C | inactive |
| C[C@@H]1CN([C@H](C)CO)S(=O)(=O)c2ccc(C#CC3(O)CCCC3)cc2O[C@@H]1CN(C)C(=O)c1cccnc1 | inactive |
| C/C=C/c1ccc([C@H]2[C@@H](CNC(=O)c3ccncc3)N(C(=O)CC)[C@H]2CO)cc1 | inactive |
| Cc1nnc(NC(=O)CSc2nc(C(C)C)nc3sc(C)c(C)c23)s1 | inactive |
| CO[C@@H]1CN(C)C(=O)c2ccc(NS(C)(=O)=O)cc2OC[C@H](C)N(C(=O)CN(C)C)C[C@@H]1C | inactive |
| CN(C)C(=O)C[C@@H]1CC[C@@H]2[C@@H](COc3ccc(NC(=O)C4CC4)cc3C(=O)N2C)O1 | inactive |
| CCCN(C[C@@H]1N[C@@H](CO)[C@H]1c1ccc(-c2cccnc2)cc1)C(C)=O | inactive |
| C[C@@H]1CN([C@@H](C)CO)C(=O)c2cccc(NS(C)(=O)=O)c2O[C@H]1CN(C)S(=O)(=O)c1ccc(Cl)cc1 | inactive |
| O=C(NC[C@H]1[C@@H](c2ccccc2)[C@@H](CO)N1CC1CCCC1)c1ccncc1 | inactive |

| Compound | outcome |
| --- | --- |
| C=CCNC(=S)NNC(=O)c1cccn(Cc2ccc(Cl)c(Cl)c2)c1=O | inactive |
| CCC(=O)N1[C@H](CO)[C@H](c2ccccc2)[C@@H]1CN(C(C)C)S(C)(=O)=O | inactive |
| CCC(=O)N(C)C[C@@H]1[C@H](c2ccc(-c3ccccc3F)cc2)[C@H](CO)N1C(C)=O | inactive |
| CC(C)C(=O)Nc1ccc2c(c1)C(=O)N(C)[C@@H]1CC[C@@H](CC(=O)N[C@H](C)c3ccccc3)O[C@@H]1CO2 | inactive |
| COCC(=O)Nc1ccc2c(c1)C(=O)N(C)[C@H]1CC[C@@H](CC(=O)NCCCN(C)C)O[C@H]1CO2 | inactive |
| COc1ccc(C#Cc2ccc3c(c2)O[C@H](CN(C)C(=O)CN2CCOCC2)[C@H](C)CN([C@@H](C)CO)S3(=O)=O)cc1 | inactive |
| COCC(=O)N(C)C[C@H]1Oc2cc(-c3ccccc3F)ccc2S(=O)(=O)N([C@@H](C)CO)C[C@H]1C | inactive |
| Cc1ccc(S(=O)(=O)Nc2ccc3c(c2)C(=O)N(C)[C@@H]2CC[C@H](CC(=O)NCCc4ccncc4)O[C@@H]2CO3)cc1 | inactive |
| CCCC(NS(=O)(=O)c1ccc(Br)cc1)C(=O)O (centres undefined) | inactive |
| COC(=O)C[C@@H]1CC[C@@H]2[C@H](COc3ccc(NC(=O)c4ccc(F)c(F)c4)cc3C(=O)N2C)O1 | inactive |
| CCS(=O)(=O)Nc1ccc2c(c1)C(=O)N(C)[C@H]1CC[C@H](CC(=O)NCCCN3CCOCC3)O[C@H]1CO2 | inactive |
| COc1ccc(-c2cn3c(C)c(C(=O)Nc4cccc(NC(C)=O)c4)sc3n2)cc1 | inactive |
| CCC(=O)N1[C@@H](CO)[C@H](c2ccccc2)[C@@H]1CN(C(C)C)S(C)(=O)=O | inactive |
| CC(C)C(=O)Nc1ccc2c(c1)C(=O)N(C)[C@@H]1CC[C@H](CC(=O)N[C@H](C)c3ccccc3)O[C@@H]1CO2 | inactive |
| Cc1noc(C)c1NC(=O)Nc1ccc2c(c1)C(=O)N(C)[C@@H]1CC[C@H](CC(=O)N[C@H]3CCN(Cc4ccccc4)C3)O[C@H]1CO2 | inactive |
| Oc1ccc(-c2nc(-c3ccc(O)c(O)c3)cs2)cc1 | inactive |
| CN(C)CCCNC(=O)C[C@@H]1CC[C@H]2[C@@H](COc3ccc(NC(=O)c4cccc(F)c4)cc3C(=O)N2C)O1 | inactive |
| CN1C(=O)c2cc(NS(=O)(=O)c3ccc(Cl)cc3)ccc2OC[C@H]2O[C@H](CC(=O)N3CCc4ccccc4C3)CC[C@@H]21 | inactive |
| CCCC(=O)Nc1ccc2c(c1)C(=O)N(C)[C@@H]1CC[C@@H](CC(=O)NCC(F)(F)F)O[C@H]1CO2 | inactive |
